Sampled rows, rich in hits. Any-hit rate of the full collection: about 6.7%.
C diff growth – C. difficile growth inhibition | Clostridium difficile clinical isolate growth, OD600, 24 h; active compounds read low | growth activity, negative = inhibition, % at 16 µg/mL (by protocol) | 86,000 compounds, 0.25% hits;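 active means mean growth activity at or below -80% and every replicate also at or below -80%; inconclusive means mean at or below -80% but some replicate above -80%; inactive means mean growth activity above -80%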;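 further: 0% = DMSO wells and -100% = levofloxacin 16 µg/mL wells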
T cruzi growth – blocks T. cruzi growth in NIH3T3 culture; inhibition, % at 8.34 µM; 77,000 compounds, 5.9% hits; T. cruzi beta-gal in NIH3T3, GalScreen luminescence, 90 h;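 active means mean inhibition above about 93%, with at least 55% of replicates each passing it, limit read from the data, passing the limit was not always enough; inconclusive means only one of those two conditions holds; inactive means neither condition holds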
Pf Dd2 inh – blocks growth of Plasmodium falciparum Dd2 parasites | P. falciparum Dd2 growth, SYBR Green, 72 h; active compounds read low | activity change, % at 10 µM | 94,000 compounds, 2.3% hits | AID 1159554; in the data active means activity change below about -80%; inconclusive means no clear call, values can overlap the other calls
The depositor's hits bear a star; ? = inconclusive; nt = no result shown; ! = not active in a repeat.

SMILES	C diff growth	T cruzi growth	Pf Dd2 inh
COc1ccc(NC(=O)Nc2ccc3c(c2)C(=O)N([C@@H](C)CO)C[C@H](C)[C@@H](CN(C)C(=O)C2CCCCC2)OCCCC[C@H](C)O3)cc1	-12	86	-63
COc1cccc(C#Cc2ccc([C@@H]3[C@@H](CO)N4C(=O)CN(C(=O)c5ccccc5)C[C@@H]34)cc2)c1	-5	nt	-91*
COc1ccc(S(=O)(=O)N(C)C[C@@H]2OCCCC[C@H](C)Oc3ccc(NC(=O)c4ccccc4)cc3C(=O)N([C@H](C)CO)C[C@H]2C)cc1	2	61	-83*
COc1ccc(S(=O)(=O)N(C)C[C@@H]2OCCCC[C@H](C)Oc3ccc(NS(=O)(=O)c4cccs4)cc3C(=O)N([C@@H](C)CO)C[C@H]2C)cc1	-6	52	-76
O=C(Nc1cc(Cl)cc(Cl)c1)N[C@@H]1CC[C@H](CCNS(=O)(=O)c2cccc(F)c2)O[C@@H]1CO	4	81	-1
COc1cccc(C#Cc2ccc([C@@H]3[C@H](CO)N4C(=O)CN(C(=O)Cc5cccnc5)C[C@@H]34)cc2)c1	-2	nt	-36
CCCc1cn([C@H]2C[C@@H]3O[C@H](CO)CC[C@@H]3O[C@@H]2CCc2ccc(-c3cccc(OC)c3)cc2)nn1	18	nt	-69
COc1cccc(NC(=O)N2[C@@H]3CNC[C@H]2C3c2ccc(/C=C/c3ccccc3)cc2)c1 (stereo partly specified)	-98*!	nt	-20
COc1ccccc1CN1C[C@@H]2N[C@H](C1)[C@@H]2c1ccc(-c2cccnc2)cc1	-3	nt	-87*
O=C(NCC[C@H]1CC[C@@H](NC(=O)C2CC2)[C@@H](CO)O1)Nc1ccc(C(F)(F)F)cc1	-100*	15	-19
CC(C)C(=O)Nc1ccc2c(c1)C(=O)N(C)[C@H]1CC[C@@H](CC(=O)NC3CCCC3)O[C@@H]1CO2	-2	-9	8
Cc1noc(C)c1NC(=O)N(C)C[C@@H]1Oc2c(NC(=O)c3ccc(-c4nccs4)cc3)cccc2C(=O)N([C@@H](C)CO)C[C@H]1C	nt	83	1
CCCC#Cc1ccc2c(c1)O[C@@H](CN(C)C(=O)C1CC1)[C@H](C)CN([C@@H](C)CO)S2(=O)=O	-4	48	-41
COc1ccc(C#Cc2ccc3c(c2)[C@H]2[C@H](CCN2S(=O)(=O)C2=NC(C)C=N2)[C@@H](CO)N3C)cc1 (stereo partly specified)	-2	47	4
COCC(=O)Nc1ccc2c(c1)[C@@H]1C[C@@H](CC(=O)NCc3ccccc3OC)O[C@@H](CO)[C@@H]1O2	-3	-4	-18
CN1C(=O)c2cc(NS(=O)(=O)c3ccc(Cl)cc3)ccc2OC[C@@H]2O[C@@H](CC(=O)N3CCc4ccccc4C3)CC[C@@H]21	3	64	-7
CC(C)(C)[S@](=O)N1Cc2cc(C(=O)N[C@@H]3CCN(Cc4ccccc4)C3)nc(-c3cccc(-c4cccnc4)c3)c2[C@@H]1CCO	nt	91	-88*
Cc1ccc(S(=O)(=O)N(C)C[C@@H]2Oc3cc(C#Cc4ccncc4)ccc3S(=O)(=O)N([C@@H](C)CO)C[C@H]2C)cc1	2	82	-81*
C[C@@H]1CN([C@@H](C)CO)C(=O)c2cc(NS(=O)(=O)c3ccccc3)ccc2O[C@@H](C)CCCCO[C@H]1CN(C)S(=O)(=O)c1ccc(Cl)cc1	4	nt	-63
O=C(C1CCC1)N1CCCCN2[C@H](C1)[C@H](c1ccc(-c3ccncc3)cc1)[C@@H]2CO	3	55	18
COc1ccc2c3c(n(C)c2c1)[C@H](CO)N(Cc1ccccc1F)CC31CCN(CC2CC2)CC1	4	nt	-90*
Cc1ccccc1-c1ccc2c(c1)O[C@@H](CN(C)Cc1ccncc1)[C@H](C)CN([C@H](C)CO)S2(=O)=O	4	93	-88*
O=C(C[C@@H]1CC[C@H]2[C@@H](COC[C@@H](O)CN2Cc2cccc(-c3ccncc3)c2)O1)N1CCCCC1	nt	63	-11
COc1ccc(S(=O)(=O)Nc2ccc3c(c2)C(=O)N([C@H](C)CO)C[C@H](C)[C@H](CN(C)C)OCCCC[C@H](C)O3)cc1	19	12	20
C[C@@H]1CN([C@H](C)CO)C(=O)Cc2cc(NC(=O)c3ccncc3)ccc2O[C@H]1CN(C)Cc1ccccc1	5	41	27
SMILES	C diff growth	T cruzi growth	Pf Dd2 inh
CNC[C@@H]1Oc2c(N)cccc2C(=O)N([C@H](C)CO)C[C@@H]1C	-1	23	33
C[C@H]1CN([C@@H](C)CO)S(=O)(=O)c2ccc(C#CC3(O)CCCC3)cc2O[C@H]1CN(C)C(=O)Cc1ccccc1	-11	-62	-47
OC[C@@H]1[C@@H](c2ccccc2)C2(CN(Cc3ccc4c(c3)OCO4)C2)N1Cc1ccccc1	20	nt	-93*
C[C@H](CO)N1C[C@H](C)[C@@H](CN(C)Cc2ccncc2)Oc2cc(C#CCN(C)C)ccc2S1(=O)=O	1	7	-50
C[C@@H]1CN([C@@H](C)CO)S(=O)(=O)c2ccc(-c3cncnc3)cc2O[C@@H]1CN(C)Cc1ccc(Oc2ccccc2)cc1	nt	nt	-15
C[C@@H]1CCCCO[C@H](CN(C)C(=O)C2CCCCC2)[C@H](C)CN([C@@H](C)CO)C(=O)c2cc(NC(=O)CCCN(C)C)ccc2O1	-5	-32	-19
N#Cc1cccc(-c2ccc(C3[C@@H]4CN(C(=O)Nc5ccc(C(F)(F)F)cc5)C[C@H]3N4)cc2)c1 (stereo partly specified)	-94*	nt	-84*!
C[C@H]1CCCCO[C@H](CN(C)S(=O)(=O)c2cn(C)cn2)[C@@H](C)CN([C@@H](C)CO)C(=O)c2cc(NC(=O)CCCN(C)C)ccc2O1	-81*	-24	39
CO[C@@H]1CN(C)C(=O)c2ccc(NC(=O)c3ccccc3F)cc2OC[C@H](C)N(C(=O)c2ccccc2F)C[C@H]1C	nt	-12	3
CCCC#Cc1ccc([C@@H]2[C@H](CO)N3CCCCN(S(=O)(=O)c4ccccc4C)C[C@@H]23)cc1	-96*	87	-73
OC[C@H]1[C@@H](c2ccc(C#CC3(O)CCCC3)cc2)[C@@H]2CN(Cc3cncnc3)CCCCN12	-12	22	4
C[C@@H]1CN([C@@H](C)CO)C(=O)c2cc(NC(=O)Nc3ccc(C(F)(F)F)cc3)ccc2O[C@H]1CN(C)C(=O)Nc1cccc2ccccc12	-5	-43	-87*
COc1cccc(CN2CCCCN3[C@H](CO)[C@@H](c4ccc(-c5cccnc5)cc4)[C@H]3C2)c1	-1	30	-56
C[C@@H]1CN([C@@H](C)CO)C(=O)c2cccc(NS(=O)(=O)c3ccccc3)c2O[C@@H]1CN(C)Cc1ccc(C(=O)Nc2ccccc2N)cc1	-11	81	-92*
CN1CCN(C(=O)C[C@H]2CC[C@@H]3[C@@H](COc4ccc(NC(=O)c5ccc(F)c(F)c5)cc4C(=O)N3C)O2)CC1	-3	15	1
CC(C)CC#Cc1ccc2c(c1)O[C@H](CN(C)C(=O)c1ccccc1F)[C@H](C)CN([C@@H](C)CO)S2(=O)=O	6	?	-44
OC[C@@H]1[C@@H](c2ccc(C#CC3(O)CCCC3)cc2)[C@H]2CN(Cc3ccncc3)CCCCN12	2	-66	-11
COc1ccc(CN(C)C[C@H]2OCCCC[C@@H](C)Oc3ccc(NS(=O)(=O)c4ccc(F)cc4)cc3C(=O)N([C@H](C)CO)C[C@@H]2C)cc1	0	3	-34
Cc1ccc(-c2ccc3c(c2)O[C@@H](CN(C)C(=O)CN(C)C)[C@H](C)CN([C@@H](C)CO)S3(=O)=O)cc1	-6	39	-55
C=CCOC(=O)[C@@H]1[C@H]2C(=O)O[C@H](c3ccccc3)[C@H](c3ccccc3)N2[C@H](c2ccc(OCCOC(=O)[C@@H]3C[C@@H]4C(=O)NCC(=O)N4[C@@H]3c3ccc(O)cc3)cc2)[C@@]12C(=O)Nc1ccc(I)cc12	16	nt	nt
C[C@@H]1CCCCO[C@@H](CN(C)C)[C@H](C)CN([C@H](C)CO)C(=O)c2cc(NC(=O)CCCCCC(=O)Nc3ccccc3N)ccc2O1	-9	73	43

Screening results (PubChem)
